Experimental data taken from PubChem BioAssay (NCI).
The panel holds about 79,000 compounds, 15% with a hit somewhere; the sample as a whole holds those more often. The source made the active and inactive calls. No stated cut-off is given here; in the data, active means growth inhibition above about 70%; inactive means the rest.

Columns and labels:
[1] = NCI Yeast Anticancer Drug Screen. Data for the rad50 strain (AID 155);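 further: 0% = growth of vehicle-only cultures of the same strain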; details: S. cerevisiae rad50 strain growth inhibition; at 50.0 µM; hits give high values
Method in brief: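 Compounds were tested on a yeast strain with an engineered DNA damage repair alteration; the reported value is growth inhibition normalised to vehicle treatment.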

[2] = NCI Yeast Anticancer Drug Screen. Data for the mec2-1 strain (AID 157); details: S. cerevisiae mec2-1 strain, at 50.0 µM, hits give high values
Method in brief: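 Strain: mec2-1 (DNA repair/cell cycle alteration). Compound exposure, then growth measured; inhibition expressed relative to vehicle.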

[3] = NCI Yeast Anticancer Drug Screen. Data for the sgs1 mgt1 strain (AID 161);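 further: 0% = growth of cultures given vehicle only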; details: S. cerevisiae sgs1 mgt1 strain, at 50.0 µM, hits give high values
Method in brief: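 Inhibition of yeast growth, normalised to vehicle-treated controls, is reported for a strain bearing genetic alterations in DNA damage repair.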

[4] = NCI Yeast Anticancer Drug Screen. Data for the cln2 rad14 strain (AID 165);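 further: 0% = growth equal to vehicle treated cultures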; details: S. cerevisiae cln2 rad14 strain, at 50.0 µM, hits give high values
Method in brief: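 Compounds are applied to the cln2 rad14 yeast strain, and growth is then compared with that of vehicle-treated cultures to give inhibition.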

[5] = NCI Yeast Anticancer Drug Screen. Data for the bub3 strain (AID 167); details: S. cerevisiae bub3 mutant strain, at 50.0 µM, hits give high values
Method in brief: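 Growth of a checkpoint-deficient yeast mutant is measured after compound exposure. Values represent inhibition relative to vehicle.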

[6] = NCI Yeast Anticancer Drug Screen. Data for the mlh1 rad18 strain (AID 175); details: S. cerevisiae mlh1 rad18 strain growth inhibition; at 50.0 µM; hits give high values
Method in brief: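 Read-out is yeast growth inhibition, calculated against vehicle-only controls. The compound was applied to a strain engineered with DNA damage repair alterations.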

Measured: growth inhibition

CN(C)N1C(=C(C#N)C#N)C(c2ccccc2)CC1C#N (stereo unspecified)
inactive: [1] 9.55% | [2] 12.9% | [3] -22.8% | [4] 13.2% | [5] -25.8% | [6] -41.5%

Nc1ccc2nc3n(c(=O)c2c1)CCCCC3
inactive: [1] -25.1% | [2] -11.4% | [3] 1.4% | [4] 23.2% | [5] 0.65% | [6] 10.8%

C1=Cc2ccccc2/C1=C\C=C\c1ccccc1
inactive: [1] 19.1% | [2] 8.75% | [3] -2.35% | [4] -11.4% | [5] 2.8% | [6] 18.1%

CC(C)(C)C1CCC2c3c([nH]c4ncccc34)C3C(=O)N(c4ccccc4)C(=O)C3C2C1 (stereo unspecified)
inactive: [1] 20.4% | [2] -6.15% | [3] 1.7% | [4] -67.2% | [5] -32.6% | [6] -7.85%

NC(CCSc1ccccc1)C(=O)O (stereo unspecified)
inactive: [1] -0.7% | [2] 8.35% | [3] -9.85% | [4] -34.5% | [5] -29.3% | [6] -5.45%

Cc1cccc(CN(C)Cc2cc(Cl)cc(C)c2O)c1O
inactive: [1] 14.8% | [2] -1.6% | [3] 1.1% | [4] -36% | [5] -1.25% | [6] 4.15%

CCCCCCC(O)CC[C@H]1CCC[C@@H](C)N1 (stereo partly specified)
inactive: [1] 46% | [2] 26.3% | [3] 39.5% | [4] 38.9% | [5] 45.5% | [6] 38.5%

CC1=CC(=N/S(=O)(=O)c2ccccc2)/C2CC(C)=C(C)CC2/C1=N\S(=O)(=O)c1ccccc1 (stereo unspecified)
inactive: [4] 56.6%
active: [1] 82.6% | [2] 78.6% | [3] 93% | [5] 81.2% | [6] 85.3%

CCCCCCCCCOCC(COP(=O)([O-])OCC[N+](C)(C)C)OC (stereo unspecified)
inactive: [1] 10.2% | [2] 13.3% | [3] 1.4% | [4] -22.4% | [5] -7.75% | [6] 17.5%

NC(C(=O)O)C(F)(F)C(=O)O (stereo unspecified)
inactive: [1] 2.45% | [2] -18.7% | [3] -2.7% | [4] -33.1% | [5] -7.3% | [6] -1.15%

O=C(NCCCl)Nc1cccc2c1CCC2
inactive: [1] -11.1% | [2] -0.7% | [3] -9.5% | [4] -47.3% | [5] -23.1% | [6] -4.8%

Cc1ccc(-c2nc3ccccc3c(=O)n2/N=C/c2ccc(Cl)cc2Cl)cc1
inactive: [1] 9.05% | [2] 3.85% | [3] 7.65% | [4] 11.1% | [5] 7.35% | [6] 21.4%

CCC12CC3(C(=O)OC)OC1C(O)CN1CCc4c(n3c3cc(OC)ccc43)C12 (stereo unspecified)
inactive: [1] 6.9% | [2] -42.1% | [3] 12.2% | [4] 5.05% | [5] -9.35% | [6] 1.5%

CS(=O)(=O)OCCCCOS(=O)(=O)CF
inactive: [1] -36.9% | [2] -35% | [3] -31.4% | [4] -14.2% | [5] -8.7% | [6] -20%

COc1ccc(C2(C)OCCC(C)O2)cc1 (stereo unspecified)
inactive: [1] -0.25% | [2] -18.1% | [3] 0.1% | [4] -24.1% | [5] -5.2% | [6] 10.6%

O=[N+]([O-])c1c(Nc2ccccc2)ncnc1Nc1ccccc1
inactive: [1] -33.9% | [2] -15.9% | [3] -9.6% | [4] 3.45% | [5] -10.6% | [6] 1.05%

OCCOc1ccc(C(Cc2ccccc2)N(CCO)CCO)cc1 (stereo unspecified)
inactive: [1] -10.1% | [2] 2.15% | [3] 7.5% | [4] -12.6% | [5] 4.7% | [6] -1.45%

S=C(S)OC1CCCCC1.[Zn+2]
inactive: [1] -14.9% | [2] -15.8% | [3] -22.2% | [4] -50.9% | [5] -24.8% | [6] -12.2%

CCN(CC)CCCNc1nc2ccccc2c2[nH]c3ccc(OC)cc3c12
inactive: [1] -37.4% | [2] -26.2% | [3] -41.9% | [4] -36.8% | [5] -40% | [6] -28.2%

COC(=O)c1cc(/C=C/C(=O)Cc2ccccc2)cn1S(=O)(=O)c1ccccc1
inactive: [1] -6.3% | [2] -9.6% | [3] -13.5% | [4] -23.9% | [5] 1.5% | [6] 1.9%

O=c1[nH]c2ccccc2c(O)c1/C=N/C(=S)NCc1ccccc1
inactive: [1] -23.1% | [2] -23.8% | [3] 3.95% | [4] 0.2% | [5] 0.7% | [6] -37.2%

COc1cc(C2C3=C(COC3=O)Oc3cc4c(cc32)OCO4)ccc1OC(C)=O (stereo unspecified)
inactive: [1] 20.7% | [2] 5.55% | [3] -13.8% | [4] 21.1% | [5] -4.35% | [6] -5.2%

CCOC(=O)C1C(=O)CC1(C)C (stereo unspecified)
inactive: [1] 12.2% | [2] 6.9% | [3] 12.2% | [4] 36% | [5] 25.9% | [6] 21.8%

CN(CC(C)(C)C(O)c1ccccc1)C(=O)c1ccccc1 (stereo unspecified)
inactive: [1] 0.95% | [2] -5.7% | [3] 12.7% | [4] 20.7% | [5] 8.2% | [6] 12.6%

COC(=O)Nc1cccc(NC(=O)C(=O)O)c1
inactive: [1] -0.1% | [2] 3.75% | [3] -0.95% | [4] -29.4% | [5] -4.7% | [6] -0.9%

C=CCN1C(=O)c2ccccc2S1(=O)=O
inactive: [1] 8.2% | [2] -2.35% | [3] -5.95% | [4] -27.8% | [5] -3.15% | [6] 3.55%

CC(=O)Nc1ccc(N(C)C)cc1Cl
inactive: [1] -24.6% | [2] -17.2% | [3] -13.7% | [4] -17.1% | [5] -1.8% | [6] -16.1%

Cc1ccccc1C(C#N)/C(=N/NC(=O)C(=O)NN)C(=O)Nc1cccc(C(F)(F)F)c1 (stereo unspecified)
inactive: [1] 34.1% | [2] 10.9% | [3] 14.2% | [4] 23.1% | [5] 0.25% | [6] 21.8%

O=C(/C=C\c1ccccc1)Nc1c(Cl)cc(Cl)cc1Cl
inactive: [1] 0.65% | [2] 10.5% | [3] 9.05% | [4] -8.75% | [5] 39.5% | [6] 23.3%

CCc1ccc(NC(=S)NC(=O)c2ccccc2OC)cc1
inactive: [1] 10.6% | [2] 7.05% | [3] 9.3% | [4] 21.1% | [5] 20.4% | [6] 3.95%

N#CC(C(=O)O)=C1CCCCCC1
inactive: [1] 2.4% | [2] -1% | [3] 3.7% | [4] -1.8% | [5] 5.5% | [6] -0.8%

CCCCCC(CN(C)C)C(=O)CC(SCC)c1ccccc1 (stereo unspecified)
inactive: [1] 27.7% | [2] 20.4% | [3] 8.85% | [4] 1.05% | [5] 18.6% | [6] 16.8%

COc1ccccc1NC(=S)N/C=C(\C#N)c1nc2ccccc2s1
inactive: [1] -28.4% | [2] 5.95% | [3] -8.9% | [4] 3.45% | [5] 2.3% | [6] -3%

Cc1cc(N=Nc2ccc(O)c3ncccc23)c2ccccc2n1
inactive: [1] 9.5% | [2] 6.85% | [3] 22.8% | [4] -4.9% | [5] 18% | [6] 19.1%

O=CNC1(c2ccccc2)CCCCC1
inactive: [1] 2% | [2] -37% | [3] -12.2% | [4] 16.4% | [5] 4.6% | [6] 4.85%

CC(=O)[O][Ga]([Cl])[O]C(C)=O
inactive: [1] 22.2% | [2] 27.2% | [3] 34.1% | [4] 34.3% | [5] 30.3% | [6] 14.3%

c1ccc(C2=C(c3ccccc3)C2c2ccccc2)cc1
inactive: [1] 10.8% | [2] -8.95% | [3] -4.5% | [4] -21.1% | [5] -2.15% | [6] 7.15%

Cc1ccc(NC(=O)C(=O)C(C(=O)c2ccc3ccccc3c2)C2OC(=O)c3ccccc32)c(C)c1 (stereo unspecified)
inactive: [1] 45.6% | [2] 26.6% | [3] 32.9% | [4] 11.2% | [5] 34.9% | [6] 62.2%

C[C@H]1C[C@](C)(CO)Oc2oc3ccccc3c(=O)c21
inactive: [1] 4.5% | [2] 10.3% | [3] 17.4% | [4] 4.75% | [5] 7.2% | [6] 13.1%

SCCCCN1CCCCC1
inactive: [1] -17.2% | [2] -14.3% | [3] 5.4% | [4] -12.2% | [5] -4.45% | [6] -9.9%

OC(CBr)c1cc(-c2ccc(Cl)cc2)nc2c(-c3ccccc3)cccc12 (stereo unspecified)
inactive: [1] -3% | [2] 3.85% | [3] -4.05% | [4] -25.4% | [5] 2.35% | [6] 28.7%
